# Compound activity from PubChem.
# TEAD-YAP block – TEAD-YAP interaction inhibition, primary screen, TEAD-YAP interaction inhibitor project, luminescence, HEK-TIYL cells | AID 1259422, 2018 | TEAD-Gal4/YAP UAS-luciferase luminescence | inhibition, % at 9.12 µM | 640,000 tested, 1.4% active; in the data active means inhibition above about 32%;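 further: 0% = median of test compound wells and 100% = reference inhibitor wells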
# MITF primary – MITF inhibitors, primary screen, biochemical, AlphaScreen, human | 650,000 tested, 0.91% active | inhibition, % at 2.6 µM | AlphaScreen MITF homodimerization, bead proximity signal | AID 1259374, 2018 | Microphthalmia-associated transcription factor (Homo sapiens), O75030; in the data active means inhibition above about 50%;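 further: 0% = vehicle wells with protein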
# Target sequence (O75030 whole entry, looked up): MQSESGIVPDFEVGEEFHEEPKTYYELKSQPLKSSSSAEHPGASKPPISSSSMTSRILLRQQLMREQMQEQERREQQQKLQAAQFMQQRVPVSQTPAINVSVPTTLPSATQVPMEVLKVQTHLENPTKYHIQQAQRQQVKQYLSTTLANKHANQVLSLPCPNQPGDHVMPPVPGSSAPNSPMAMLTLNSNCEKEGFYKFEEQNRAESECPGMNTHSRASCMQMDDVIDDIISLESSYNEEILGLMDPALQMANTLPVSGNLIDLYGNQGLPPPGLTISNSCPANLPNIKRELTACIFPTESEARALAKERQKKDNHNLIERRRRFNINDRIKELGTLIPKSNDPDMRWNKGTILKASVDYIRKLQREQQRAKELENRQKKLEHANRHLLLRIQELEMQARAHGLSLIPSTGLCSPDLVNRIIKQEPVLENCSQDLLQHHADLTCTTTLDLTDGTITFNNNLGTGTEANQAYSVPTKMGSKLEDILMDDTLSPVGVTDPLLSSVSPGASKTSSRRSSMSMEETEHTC
# GPR151 activ – activators of human GPR151, primary screen, cell-based, PathHunter beta-arrestin, luminescence; PathHunter beta-arrestin GPR151 cells; activation, % at 11.2 µM; 650,000 tested, 1% active; in the data active means activation above about 4.9%;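 further: 0% = median of compound wells and 100% = cells with positive control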
# FBW7 activator – FBW7 E3 ligase activators, primary screen, biochemical, AlphaScreen, human; AlphaScreen FBW7–phospho-cyclin E peptide binding, activator screen; normalized activity (activation), % at 26.1 µM; 650,000 tested, 0.13% active; AID 1259310, 2017; in the data active means normalized activity above about 1.9%;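 further: purified mutant Fbw7 with reduced substrate affinity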
# The depositor's hits bear a star. Sampled rows, rich in hits. Any-hit rate of the full collection: about 3.4%.
SMILES,TEAD-YAP block,MITF primary,GPR151 activ,FBW7 activator
Oc1ccc(C=Nc2cccc3cnccc23)c(O)c1O,8,61*,2,-1
COc1ccc(/C=C/c2nc3ccccc3[nH]c2=O)cc1,-11,-4,0,0
NC(=O)c1ccccc1Nc1ccnc(Nc2ccc(N3CCOCC3)cc2)c1,27,-5,0,0
CCOC(=O)C1=CS/C(=C2/C(=S)C(C)(C)Nc3c(OCC)cccc32)S1,-5,53*,0,0
CCNC(=O)/C(C#N)=C/c1c(Oc2cccc(C)c2C)nc2ccccn2c1=O,42*,-10,-4,0
COc1ccccc1N(CC(=O)NC(C(C)C)C(C)C)S(C)(=O)=O,-3,-8,0,0
Cc1nn(-c2ccccc2)c2sc(C(=O)OCC(=O)Nc3ccc(C(N)=O)cc3)cc12,2,4,0,0
CCN(CC)C(=O)C1CCCN(c2nc(Nc3ccccc3)c3ncn(-c4ccsc4)c3n2)C1 (configuration not stated),33*,11,0,0
Cn1ncc2c1/C(=C/c1ccc(Cl)cc1)CC2,55*,8,-10,0
O=c1cnnc(N/N=C/c2ccc(O)cc2)[nH]1,0,2,2,0
CCC(C)(C)c1ccc(OCCOCC[n+]2ccccc2)c(C(C)(C)CC)c1,77*,2,3,0
Cc1ccc(-c2cccc3cnc(Nc4ccc5c(c4)OCO5)nc23)cn1,33*,12,0,0
O=S(=O)(NNC1=NCCCCC1)c1ccccc1,2,7,0,0
CCOc1ccccc1OCC(=O)Nc1ccc2c(c1)OCO2,-27,4,2,0
COc1ccc(-c2nc(Nc3ccc(N4CCOCC4)cc3)c3[nH]cnc3n2)cc1,64*,-5,0,0
CN(CCc1ccccc1)C1CCCN(Cc2cccnc2)C1 (configuration not stated),10,8,-1,0
COCCCNC(=O)CCS(=O)(=O)Cc1ccccc1C,-4,5,-1,0
O=C1NC(=Nc2ccc(O)cc2)S/C1=C\c1ccccc1F,43*,-13,1,0
CCOC(=O)c1cnc2c(OC)cccc2c1NC1CCCCCC1,66*,3,3,0
Cc1nonc1CN(C)C1CCC(=O)N(Cc2ccccc2Cl)CC1 (configuration not stated),-1,-17,0,0
O=S(=O)(NC1CCCCCCC1)c1ccccc1,-3,6,1,0
CC(C)CC(C(=O)O)N1C(=O)/C(=C\c2ccco2)SC1=S (configuration not stated),-1,58*,0,-1
O=C(Nc1cccc(-c2nc3ccccc3o2)c1)c1cc(=O)c2ccccc2o1,-1,-2,0,0
CCOc1cccc2cc(C(=O)Nc3cccc(C)c3)c(=Nc3ccc(C(=O)O)cc3)oc12,-11,1,2,0
O=C1/C(=C\C=C/c2ccc([N+](=O)[O-])o2)C(C(F)(F)F)=NN1c1ccccc1[N+](=O)[O-],15,90*,1,1
SMILES,TEAD-YAP block,MITF primary,GPR151 activ,FBW7 activator
O=C(Cn1c(=O)oc2cc(Cl)ccc21)N1CCc2ccccc21,2,9,2,0
CC(C)Nc1cc(N2CCN(C)CC2)c2noc3c2c1C(=O)c1ccccc1-3,7,52*,0,-1
CCCOC(=O)C1=C(C)N(CC)C(=O)NC1c1ccccc1[N+](=O)[O-] (configuration not stated),12,6,0,2.5*
Cc1cc(C(=O)COC(=O)c2cccnc2Cl)c(C)n1Cc1cccs1,47*,5,0,0
COc1cc(Nc2nc(Nc3ccccc3)c3ncn(-c4ccccc4)c3n2)cc(OC)c1OC,-35,7,2,0
Cn1c(Sc2ccc([N+](=O)[O-])c3cnccc23)nnc1C(F)(F)F,-1,-12,1,0
CC(=O)N1CCc2ccc(NS(=O)(=O)c3ccc(C(C)(C)C)cc3)cc21,32*,7,2,0
CCCNC(=O)Cc1cn(-c2ccc(Nc3nc4ccccc4n3C)nn2)c2ccccc12,-4,3,1,0
CCOC(=O)c1c(Cl)ccc2cnc(Nc3ccc(-n4cnc(N5CCOCC5)n4)cc3)nc12,59*,-1,0,0
O=C(O)CSc1nnc(-c2ccc3c(c2)OCO3)o1,-4,18,-1,1
COc1cc(-c2cncc(-c3ccccc3N(C)C)n2)cc(OC)c1OC,-3,-8,0,0
CCOC(=O)c1c(N)sc(-c2ccccc2)c1Cc1ccccc1,-1,-7,1,0
Cc1nnc(SCC(=O)N2CCC(c3noc4ccc(F)cc34)CC2)s1,37*,-2,1,0
Cc1ccc(S(=O)(=O)C2CCN(C(=O)c3cc(C)n(C)n3)CC2)cc1,8,3,0,0
O=C(Nc1ccc(Oc2ccccc2)cc1)c1ccc(F)c(S(=O)(=O)N2CCC3(CC2)OCCO3)c1,61*,22,-1,0
Cc1ccc(C#N)c(SCc2nnc(-c3ccc(Cl)cc3)o2)n1,68*,15,0,0
Cc1ccc(-c2nn(CN3CCCc4ccccc43)c(=S)n2-c2ccccc2)cc1,49*,14,1,0
O=C(CSc1nccc(=O)[nH]1)Nc1cc2c(cc1Cl)C(=O)c1ccccc1C2=O,-53,17,-3,0
CCCNc1ccnc2c(-c3ccc(N)cc3)cnn12,76*,4,-1,1
CCCCCCCC(=O)Nc1ccc(C(=O)Nc2ccccc2)cc1,0,-4,-3,0
O=C(Cn1nnc(-c2ccccc2NC(=O)C2CC2)n1)Nc1ccccc1,3,-2,0,0
Cc1ccccc1OCC(=O)N/N=C/c1ccc(O)cc1,0,12,0,0
CC(=O)C1=C(c2ccccc2)S/C(=C2/C(=S)C(C)(C)Nc3ccc(C)cc32)S1,7,57*,0,0
COc1ccc(C(CC(=O)N2CCOCC2)NS(=O)(=O)c2ccc(F)cc2)cc1 (configuration not stated),-18,16,0,0
Cc1ccc(C(=O)OC2CC(C)CCC2C(C)C)cc1[N+](=O)[O-] (configuration not stated),8,13,0,0
CN(C)CCNC(=O)c1ccc(-c2ccccc2)cc1,35*,3,-2,0
c1ccc(Oc2cccc(Oc3cccc(Oc4cccc(Oc5ccccc5)c4)c3)c2)cc1,-6,-4,1,0
Cc1cccc(C)c1NC(=O)CSc1nnc(N)s1,-2,5,2,0
Cc1ccc(C(=O)NC(=S)NCC(=O)c2ccccc2)cc1,-17,-8,3,0
